Results filed as inconclusive are left out. The source made the active and inactive calls. Calls follow the shape of the dose curve; as a rule, active = well fitted curve in the direction sought with a large enough effect; inconclusive = small, poorly fitted or top-dose-only effect, or another doubt; inactive = no such curve, though single readings can be large; an effect the other way counts as inactive or inconclusive.
Experiments:
[1] = Cellular Toxicity (caspase-3) N2a (AID 665); details: N2a cells, luminescence, normalized: DMSO 0%, 10 µM staurosporine 100%; series mostly up to 92.2 µM;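 also: compound exposure lasted 16 h at 37 °C before readout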
Procedure, shortened: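 Concentration-response qHTS: compound-induced caspase-3/7 luminescence in N2a cells (16 h, 37 °C), relative to DMSO and 10 uM staurosporine controls; AC50 obtained using the standard Hill equation.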

[2] = Cellular Toxicity (caspase-3) NIH 3T3 (AID 666); details: NIH 3T3 caspase-3 activation, apoptosis/toxicity, 0% DMSO, 100% is 100 µM tamoxifen; series mostly up to 92.2 µM;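 also: caspase signal read after 16 h compound exposure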
Procedure, shortened: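 Activity: caspase-3/7 induction, NIH 3T3 cells, 16 hr treatment at 37°C, luminescent Caspase-Glo detection; AC50 via Hill equation.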

[3] = Cellular Toxicity (caspase-3) Renal Proximal Tubule (AID 667); details: renal proximal tubule cells, primary cells freshly taken from rat, solvent-only wells 0%, staurosporine 100%; series mostly up to 91.7 µM;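 also: cells exposed to compound for 16 hours at 37 °C before detection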
Procedure, shortened: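 AC50 derived by standard Hill fit of concentration-response data, normalized between DMSO basal and 10 uM staurosporine as 100% stimulation. Cells: primary rat kidney proximal tubule, 16 h treatment at 37 °C.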

[4] = target: Cytochrome P450 3A4 (Homo sapiens) (UniProt P08684); assay: qHTS Assay for Inhibitors and Substrates of Cytochrome P450 3A4 (AID 884); details: recombinant CYP3A4, Luciferin-PPXE luminescence; series mostly up to 57.1 µM; also: nearly all actives have a fitted effect of over 50% in size
Chain of Cytochrome P450 3A4 (Homo sapiens) (P08684 whole entry, looked up): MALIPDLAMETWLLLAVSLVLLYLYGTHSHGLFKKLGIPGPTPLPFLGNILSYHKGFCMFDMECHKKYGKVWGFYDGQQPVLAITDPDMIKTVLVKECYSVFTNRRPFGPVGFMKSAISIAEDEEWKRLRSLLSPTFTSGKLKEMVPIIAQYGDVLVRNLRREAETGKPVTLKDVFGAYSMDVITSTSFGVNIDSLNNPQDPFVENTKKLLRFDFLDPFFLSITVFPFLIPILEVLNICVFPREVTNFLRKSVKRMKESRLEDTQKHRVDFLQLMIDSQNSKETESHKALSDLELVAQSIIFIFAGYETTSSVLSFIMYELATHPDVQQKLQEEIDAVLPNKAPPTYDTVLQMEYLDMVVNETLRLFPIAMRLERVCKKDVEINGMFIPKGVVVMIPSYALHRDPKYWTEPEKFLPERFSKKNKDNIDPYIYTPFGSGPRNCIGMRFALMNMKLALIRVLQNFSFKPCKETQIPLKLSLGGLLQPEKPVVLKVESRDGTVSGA
Procedure, shortened: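 Luminescent readout of luciferin produced by CYP3A4 (20 nM) dealkylation of Luciferin-PPXE, 25 uM (its KM). NADPH-driven reaction ran 60 min at RT after 10 min compound preincubation; data scaled to 57 uM ketoconazole as 100% inhibition.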

[5] = Cell Viability - LYMP2-001 (AID 921); details: LYMP2-001 lymphoblastoid cell viability; series mostly up to 92.2 µM;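 also: cells exposed to compound for 24 h at 37 °C; nearly all actives have a fitted effect of over 70% in size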
Procedure, shortened: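 Steps: seed 2500 lymphoblastoid cells/well; 5 hr, 37 C; add compound; 24 hr, 37 C; CellTiter-Glo reagent, 30 min room temperature; read luminescence. Concentration-response modeled by Hill equation for AC50.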

[6] = MultiTox-Fluor Cytotoxicity Assay - LYMP1-001 - Dead Cells (AID 946); details: LYMP1-001 lymphoblastoid cells, dead-cell protease fluorescence; series mostly up to 92.2 µM
Procedure, shortened: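 AC50 from Hill fit of concentration-response; data normalized to DMSO (basal) and 15 uM tetraoctylammonium bromide (100%). LYMP1-001 lymphoblastoid cells, 2500/well, 16 hr compound at 37 C; dead-cell protease fluorescence, Ex/Em 485/520.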

[7] = MultiTox-Fluor Cytotoxicity Assay - LYMP1-001 - Live Cells (AID 947); details: LYMP1-001 lymphoblastoid cells, live-cell protease fluorescence viability; series mostly up to 92.2 µM
[8] = Cell Viability - LYMP1-002 - Assay at 16 hr (AID 948); details: LYMP1-002 lymphoblastoid cell viability; series mostly up to 92.2 µM
Procedure, shortened: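 Seed 2500 LYMP1-002 cells per well in complete medium and hold 5 hr at 37 C. Add compound across a concentration series and incubate 16 hr at 37 C. Add CellTiter-Glo, wait 30 min at room temperature, read luminescence.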

[9] = MultiTox-Fluor Cytotoxicity Assay - LYMP1-002 - Live Cells (AID 955); details: LYMP1-002 lymphoblastoid live-cell protease fluorescence viability; series mostly up to 46.1 µM;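 also: cells exposed to compound for 16 hours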
Procedure, shortened: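 In this qHTS viability format, lymphoblastoid cells (LYMP1-002, human) received compound for 16 hr at 37 C. Fluorogenic GF-AFC cleavage by viable cells was detected at 405/510 nm after 1 h at room temperature.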

[10] = MultiTox-Fluor Cytotoxicity Assay - LYMP1-002 - Dead Cells (AID 960); details: LYMP1-002 lymphoblastoid cells, dead-cell protease fluorescence; series mostly up to 46.1 µM; also: nearly all actives have a fitted effect of over 60% in size
Procedure, shortened: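 Concentration-dependent increases in membrane-leaked protease activity are quantified in LYMP1-002 cells after 16 hr treatment; values are normalized against DMSO and tetraoctylammonium bromide (15 uM) controls and AC50 derived by Hill modeling.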

[11] = MultiTox-Fluor Cytotoxicity Assay - LYMP1-003 - Dead Cells (AID 961); details: LYMP1-003 lymphoblastoid cells, dead-cell protease fluorescence; series mostly up to 92.2 µM; also: nearly all actives have a fitted effect of over 70% in size
Procedure, shortened: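 Human lymphoblastoid LYMP1-003 cells (2500/well) were treated with compounds for 16 hr at 37 C in complete medium. Dead-cell protease release was read by bis-AAF-R110 fluorescence (Ex/Em 485/520). AC50 came from Hill fits, normalized to DMSO and 15 uM tetraoctylammonium bromide.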

[12] = MultiTox-Fluor Cytotoxicity Assay - LYMP1-003 - Live Cells (AID 962); details: LYMP1-003 lymphoblastoid cells, MultiTox-Fluor live-cell protease fluorescence; series mostly up to 92.2 µM;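 also: cells exposed to compound for 16 hours at 37 °C; cytotoxic hits lower the live-cell protease signal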
Procedure, shortened: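 Human lymphoblastoid line LYMP1-003 in complete culture medium, treated 16 hr with titrated compounds. Viable cells quantified via cell-permeant GF-AFC substrate fluorescence; AC50 derived by Hill fitting.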

[13] = Cell Viability - LYMP1-003 - Assay at 24 hr (AID 963); details: LYMP1-003 lymphoblastoid cell viability; series mostly up to 92.2 µM
Procedure, shortened: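 The lymphoblastoid line was treated with titrated compounds for 24 hours, and viable cell number estimated from luciferase-based ATP luminescence.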

[14] = Cell Viability - LYMP1-003 - Assay at 40 hr (AID 964); details: LYMP1-003 lymphoblastoid viability; series mostly up to 92.2 µM; also: nearly all actives have a fitted effect of over 60% in size
Procedure, shortened: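 Acute toxicity is scored as a concentration-dependent loss of intracellular ATP in LYMP1-003 cells (2500/well, complete medium) after 40 hr at 37 C, measured by CellTiter-Glo luminescence; AC50 values derive from standard Hill modelling.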

[15] = Cell Viability - LYMP2-003 (AID 965); details: LYMP2-003 lymphoblastoid cell viability; series mostly up to 92.2 µM;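 also: cells exposed to compounds for 24 h before reading; nearly all actives have a fitted effect of over 50% in size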
Procedure, shortened: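 Seed 2500 lymphoblastoid cells/well; incubate 5 hr, 37 C; add compounds; incubate 24 hr, 37 C; add CellTiter-Glo, 30 min RT; read luminescence. AC50 from Hill fit.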

[16] = Cell Viability - LYMP2-004 (AID 966); details: LYMP2-004 lymphoblastoid cell viability, qHTS; series mostly up to 92.2 µM; also: nearly all actives have a fitted effect of over 65% in size
Procedure, shortened: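 Viable-cell number estimated from ATP luminescence (CellTiter-Glo) in 2500 human lymphoblastoid cells/well after 24 hr at 37 C with compound. AC50 fitted to the standard Hill equation.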

[17] = Cell Viability - LYMP2-005 (AID 967); details: LYMP2-005 lymphoblastoid cell viability; series mostly up to 92.2 µM;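 also: cells exposed to compound for 24 h at 37 °C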
Procedure, shortened: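 Acute cytotoxicity is scored as a concentration-dependent drop in intracellular ATP in human lymphoblastoid LYMP2-005 cells after 24 h compound treatment. ATP is quantified by luciferase luminescence, and AC50 is derived by Hill-equation modelling.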

[18] = Cell Viability - LYMP2-009 (AID 968); details: LYMP2-009 lymphoblastoid cell viability; series mostly up to 92.2 µM;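 also: cells exposed to compound for 24 h at 37 °C; nearly all actives have a fitted effect of over 55% in size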
[19] = Cell Viability - LYMP2-011 (AID 969); details: LYMP2-011 lymphoblastoid cells viability; series mostly up to 92.2 µM; also: nearly all actives have a fitted effect of over 60% in size
Procedure, shortened: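 Cells seeded at 2500 per well rest 5 hr before compound addition, then incubate 24 hr at 37 C. CellTiter-Glo reagent is added for 30 min at room temperature before luminescence detection.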

[20] = Cell Viability - LYMP2-013 (AID 970); details: LYMP2-013 lymphoblastoid cells viability; series mostly up to 92.2 µM;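 also: cells exposed to compound for 24 h at 37 °C; nearly all actives have a fitted effect of over 55% in size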
Procedure, shortened: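 In complete culture medium, human lymphoblastoid cells were dosed for 24 hr at 37 C, with tetraoctylammonium bromide (6.4pM to 92 uM) as positive control. Viability reflects luciferase-based ATP signal; AC50 derived from concentration-response curves.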

[21] = Cell Viability - LYMP2-017 (AID 972); details: LYMP2-017 lymphoblastoid cell viability; series mostly up to 92.2 µM;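 also: cells exposed to compound for 24 hours at 37 °C; nearly all actives have a fitted effect of over 55% in size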
Procedure, shortened: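 In this qHTS format, lymphoblastoid cells in complete medium receive test compound for a day at 37 C before ATP content is quantified by luciferase luminescence. Reported AC50 figures come from standard Hill-equation curve fitting.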

[22] = Cell Viability - LYMP2-019 (AID 973); details: LYMP2-019 lymphoblastoid cell line viability; series mostly up to 92.2 µM;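 also: cells exposed to compound for 24 h at 37 °C; nearly all actives have a fitted effect of over 55% in size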
Procedure, shortened: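 AC50 values come from Hill-equation modelling of qHTS concentration-response curves, where viability is measured as luciferase-based ATP luminescence in the lymphoblastoid line after 24 hr compound exposure in complete culture medium.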

Measured: Potency

CCCCCCCCCCCC(=O)O
inactive: all assays above

Reference: PubChem BioAssay (NCATS)
